Hits are enriched below; roughly 5.4% of the tested compounds scored in any of these assays.
Mdm2-MdmX inh: human Mdm2/MdmX binding inhibition; O15151+Q00987; SaOS-2 split-luciferase Mdm2/MdmX complementation, luminescence; inhibition, % at 8 µM; 3% of 330,000 active;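 active means inhibition of at least 50% at 8 µM in the primary screen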
Target sequence (O15151 whole entry, looked up): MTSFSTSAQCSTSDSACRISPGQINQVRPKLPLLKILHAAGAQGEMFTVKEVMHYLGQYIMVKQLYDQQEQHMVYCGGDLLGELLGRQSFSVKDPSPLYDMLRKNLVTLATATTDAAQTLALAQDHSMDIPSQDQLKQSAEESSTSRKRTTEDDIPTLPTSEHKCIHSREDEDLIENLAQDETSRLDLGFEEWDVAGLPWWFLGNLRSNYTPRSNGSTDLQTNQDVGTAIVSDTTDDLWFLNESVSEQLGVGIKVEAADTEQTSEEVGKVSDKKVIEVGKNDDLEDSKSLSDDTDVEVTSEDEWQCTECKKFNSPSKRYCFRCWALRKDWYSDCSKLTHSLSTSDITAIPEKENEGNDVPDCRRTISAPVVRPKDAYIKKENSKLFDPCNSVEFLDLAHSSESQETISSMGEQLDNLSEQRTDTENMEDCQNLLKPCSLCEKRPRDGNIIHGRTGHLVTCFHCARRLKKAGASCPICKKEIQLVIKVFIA
Target sequence (Q00987 whole entry, looked up): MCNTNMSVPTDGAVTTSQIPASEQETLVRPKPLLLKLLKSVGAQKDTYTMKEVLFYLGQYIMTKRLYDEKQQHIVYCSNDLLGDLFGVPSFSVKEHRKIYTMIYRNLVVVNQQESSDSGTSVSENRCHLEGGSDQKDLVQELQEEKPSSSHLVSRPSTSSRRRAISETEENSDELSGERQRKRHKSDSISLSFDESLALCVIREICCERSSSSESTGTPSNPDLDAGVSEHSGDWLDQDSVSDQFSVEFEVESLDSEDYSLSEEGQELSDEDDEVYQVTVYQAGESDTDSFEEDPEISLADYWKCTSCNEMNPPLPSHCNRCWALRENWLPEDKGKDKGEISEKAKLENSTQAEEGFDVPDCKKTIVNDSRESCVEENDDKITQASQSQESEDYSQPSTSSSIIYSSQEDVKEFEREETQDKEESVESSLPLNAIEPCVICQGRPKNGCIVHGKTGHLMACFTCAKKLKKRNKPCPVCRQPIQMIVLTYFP
Calb FLC: C. albicans growth modulation with fluconazole; C. albicans CaCi-2 (fluconazole-resistant clinical isolate) + fluconazole, Alamar Blue growth, 48 h; growth inhibition, % (no concentration beside the values); 0.57% of 300,000 active; AID 1979;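 active means growth inhibition above about 58% in most replicates, limit read from the data, passing the limit was not always enough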;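 further: all wells also contain fluconazole at 8 µg/ml as a sub-toxic cotreatment; 0% = median of DMSO wells and 100% = median of geldanamycin control wells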
SKKanGAS inh: blocks kanamycin growth of S. pyogenes SKKanGAS strain. BacTiter-Glo, 6 h. inhibition, % at 7.5 µM. 1.3% of 300,000 active;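 active means mean replicate score, as percent of positive control median, at least 50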;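 further: strain carries kanamycin resistance gene driven by streptokinase promoter and grows in 40 µg/ml kanamycin; loss of luminescence reflects streptokinase promoter inhibition or plain growth inhibition; 0% = median of DMSO wells and 100% = positive control at its reference dose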
CSC inhib: blocks cancer stem cells. cancer stem cell-like cells viability, luminescence. inhibition, % at 7.5 µM. 1.1% of 300,000 active; in the data active means inhibition above about 75%; tested in HMLE shEcad cells
Beta apoptosis: beta cell apoptosis inhibition; INS-1E cytokine-induced death, ATP luminescence, 48 h; percent of positive-control rescue, neutral wells zero; protection from apoptosis, % (test concentration not listed); 0.8% of 300,000 active; AID 435005;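 active means Every replicate reaches about 75%, or at least half do and their mean reaches it too, limit read from the data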;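 further: 0% = cytokine-treated negative control wells and 100% = positive control rescue; higher means more ATP so stronger rescue from cytokine killing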
MPTP inh: permeability transition pore inhibition; isolated mouse mitochondria, Ca2+ swelling absorbance, 30 min; inhibition, % at 10 µM; 1.4% of 360,000 active;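 active means inhibition of 50% or more, scaled per plate between neutral and stimulator controls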;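 further: 0% = DMSO wells given calcium and 100% = 1 mM EGTA wells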
MPTP counter: mitochondrial membrane potential, counter-screen. 78% of 5,000 active. isolated mitochondria, Rhodamine 123 fluorescence. inhibition, % at 10 µM. shares compounds with MPTP inh; in the data active means inhibition above about 22%;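 further: 0% = DMSO vehicle and 100% = positive control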
MPTP swell DR: dose response confirmation of mitochondrial permeability transition pore inhibitors. IC50, µM. 58% of 780 active. shares compounds with MPTP inh. isolated mitochondria swelling, absorbance; in the data active means IC50 below about 20 µM
MPTP counter DR: MPTP inhibitor counter-screen activity, dose response. shares compounds with MPTP inh. isolated mitochondria counterscreen, fluorescence read-out. IC50, µM. AID 651564. 49% of 780 active; in the data active means IC50 below about 80 µM
* hit, by the source's call; i = inactive; ? = inconclusive; / = not tested or not shown.

SMILES | Mdm2-MdmX inh | Calb FLC | SKKanGAS inh | CSC inhib | Beta apoptosis | MPTP inh | MPTP counter | others
CCC(C)NC(=O)c1cc2c(=O)n3cccc(C)c3nc2s1 (configuration not stated) | 13 | 13 | -5 | -10 | 2 | 1 | /
NC(N)=N/N=C/c1cc([N+](=O)[O-])ccc1O | 5 | -5 | -9 | -3 | -7 | -3 | /
S=C(NCCC1=CCCCC1)Nc1ccc(Cl)cc1 | 8 | ? | 1 | 10 | 3 | 91* | 90*
Cc1ccc(S(=O)(=O)N2CCN(c3ncnc4sccc34)CC2)cc1C | 23 | / | / | / | / | 90* | 94*
CCN1CCN(c2ncnc3c2cnn3-c2ccccc2)CC1 | -14 | -10 | 0 | 4 | -3 | 1 | /
COc1ccc(CN(C)[C@H]2C[C@H]3c4[nH]c5ccccc5c4CCN3C[C@H]2[C@H](C)O)cc1 | / | / | / | / | / | 0 | /
Cc1cc(=O)oc2cc(O)cc(OCc3ccccc3)c12 | / | / | / | / | / | 78* | 98*
CCOCC(=O)Nc1nc(C)cc(C)n1 | -21 | -1 | 3 | -11 | 1 | 1 | /
CS(=O)(=O)Oc1ccc(/C=C2\C(=N)N3N=C(CC(=O)N4CCOCC4)SC3=NC2=O)cc1Cl | 5 | -5 | 0 | 0 | -7 | -1 | /
COC(=O)C1=C(C(=O)OC)[C@@H]2N(C)c3ccccc3[C@@]23C[C@@H](C(=O)OC)N(C(=O)c2cccs2)C3=N1 | 24 | -11 | 0 | 0 | -7 | 0 | /
O=C(COC(=O)c1cc([N+](=O)[O-])ccc1N1CCOCC1)NCc1ccc(Cl)cc1Cl | -12 | 9 | 3 | -9 | 1 | -1 | /
S=C(NCCC(c1ccccc1)c1ccccc1)Nc1ccccc1Cl | 1 | 4 | 6 | 23 | -6 | 4 | /
O=C(Nc1cccc(S(=O)(=O)Nc2ccc(Cl)cc2)c1)c1cc2c(s1)CCCC2 | 35 | -8 | 65* | 117* | 12 | 97* | 83*
CCN(CC)CCn1c2c(c(SCC(=O)Nc3nc(C)cs3)nc1=O)CCCC2 | 23 | 0 | 6 | 6 | -5 | 0 | /
CCC1SC(=NC(=O)c2ccc(Cl)c(Cl)c2)NC1=O (configuration not stated) | -4 | 7 | 19 | 4 | 0 | 76* | 100*
CCNc1ccc(P(=O)(c2ccccc2)c2ccccc2)cc1 | 10 | 1 | 8 | -3 | -4 | -1 | /
O=C(NCc1ccncc1)[C@@H]1CCCN1C(=O)[C@@H]1CCCN1C(=O)c1c(F)cccc1F | / | / | / | / | / | -1 | /
O=[N+]([O-])c1ccc(Nc2ccc3ccccc3c2)nc1 | -55 | -32 | -6 | 22 | 11 | 78* | 59*
COC(=O)c1ccc(NC(=S)NC2CC3CCC2C3)cc1 (configuration not stated) | -29 | -18 | 8 | 19 | 0 | 101* | 91*
COc1ccc(CNC(=S)Nc2cccc(Cl)c2)cc1 | 29 | 2 | -1 | -1 | / | 75* | 100*
Clc1ccc(/C(Cc2nc3ccccc3[nH]2)=N\Nc2ccccc2)cc1 | 15 | -45 | 90* | 12 | 3 | 86* | 70*
CC1CCN(S(=O)(=O)c2nnc(NC(=O)c3cccc(Cl)c3)s2)CC1 | 37 | -1 | 28 | 22 | 28 | 83* | 79*
COc1ccc(C2c3ccc(O)cc3Oc3ncn(Cc4ccccc4)c(=N)c32)cc1OC (configuration not stated) | 18 | -3 | 0 | -4 | 9 | 0 | /
C=CCn1c(SCC(=O)c2cccs2)nc2sc(CC)cc2c1=O | 29 | 3 | 0 | 38 | 18 | 91* | 77*
COc1ccc(S(=O)(=O)N(C)C)cc1NCC(=O)Nc1cccc(C#N)c1 | 13 | -18 | -14 | 9 | -2 | -2 | /
SMILES | Mdm2-MdmX inh | Calb FLC | SKKanGAS inh | CSC inhib | Beta apoptosis | MPTP inh | MPTP counter | others
CCOC(=O)CSc1nc(-c2ccccc2)cc(C(F)(F)F)n1 | 10 | -3 | 11 | -3 | 1 | -1 | /
COC(=O)N1CCCCC1c1cc(C(=O)Nc2ccccc2Cl)no1 (configuration not stated) | / | / | / | / | / | 2 | /
COc1ccccc1NC(=S)N(CCN1CCCCCC1)Cc1cccs1 | -6 | 0 | -5 | 7 | -5 | 0 | /
Cc1ccc(OCCN2CCN(c3ncnc4sc(C)c(C)c34)CC2)cc1 | 8 | -21 | 5 | 41 | 114* | 97* | 90*
COc1ccccc1NC(=O)c1nnn(Cc2ccccc2)c1NC(=O)C(F)(F)F | -1 | -8 | 8 | 1 | 3 | 74* | 73*
S=C(NCC1CCCO1)Nc1ccc(Cl)c(Cl)c1 (configuration not stated) | 24 | -5 | 5 | -9 | 2 | 60* | 87*
Cc1ccc(S(=O)(=O)N2CCOCC2)cc1C(=O)OC(C)C(=O)NC1CCCC1 (configuration not stated) | 16 | / | / | -5 | -5 | 1 | /
COc1ccc(C2C3=C(Nc4ncnn42)c2ccccc2CC3)cc1OC (configuration not stated) | 37 | -1 | 3 | 16 | 0 | / | /
S=C(NCCC(c1ccccc1)c1ccccc1)Nc1ccc(Cl)cc1 | 37 | 4 | 117* | -1 | -6 | 93* | 75*
Cc1cc(C(=O)COc2cccnc2[N+](=O)[O-])c(C)n1Cc1cccs1 | -9 | -4 | -4 | 16 | 3 | -3 | /
N#CCc1ccc(NS(=O)(=O)c2ccc(C3CCCCC3)cc2)cc1 | / | -3 | 30 | 29 | 37 | 82* | 95*
Cc1c(C(=O)Nc2ccc(Cl)cc2)c2ccccn2c1CCc1ccncc1 | -14 | ? | -7 | 21 | 12 | 85* | 90*
COc1ccc(Cl)cc1NC(=O)CNC(c1ccccc1)c1ccccc1 | 7 | 1 | 30 | 20 | 1 | 1 | /
N#Cc1cnn2ccc(-c3cc(N4CCOCC4)ccc3[N+](=O)[O-])nc12 | -14 | -25 | -3 | -7 | -8 | -1 | /
O=C1/C(=C/c2cccc(Br)c2)SC(=S)N1/N=C/c1cc([N+](=O)[O-])ccc1O | 1 | 8 | -1 | 17 | 10 | 61* | 12 | MPTP swell DR=15*;MPTP counter DR=<2.5*
O=C(CCN1C(=O)/C(=C\c2ccccc2)SC1=S)NNC(=O)c1cccnc1 | -2 | -29 | 7 | -1 | 8 | 80* | 70*
O=C(NCC(c1cccs1)N1CCOCC1)c1ccccc1NS(=O)(=O)c1ccc(Cl)c([N+](=O)[O-])c1 (configuration not stated) | 5 | 8 | 1 | 10 | 14 | 80* | 77*
Cc1ccc(C(=O)Nc2ccc(Br)c(C(F)(F)F)c2)cc1 | -27 | 9 | 30 | 37 | 3 | 94* | 83*
O=S(=O)(Nc1ccccc1O)c1ccc(-c2ccccc2)cc1 | 22 | 8 | 5 | 28 | 0 | 84* | 90*
COc1cccc(OCC(=O)NNC(=S)Nc2ccc(Cl)cc2Cl)c1 | -24 | 68 | 0 | -5 | -2 | 68* | 99*
CCn1cc([C@@H]2C[C@H]3CN(Cc4cccc(Cl)c4)C(=O)[C@]34CCCN24)cn1 | 3 | 2 | -3 | -3 | -4 | -3 | /

Bioassay records: PubChem, several laboratories
